# The list is not random: actives were taken first. Their share in the collection is about 21%.
# DT40 TDP1 CPT: qHTS for Inhibitors of human tyrosyl-DNA phosphodiesterase 1 (TDP1): qHTS in cells in presence of CPT | chicken DT40 Tdp1-/-;hTDP1 cells + 20 nM CPT, ATP luminescence, 48 h | Potency, µM (doses to about 46.2 µM), for inactives: at the highest dose activity change, negative = growth inhibition, most hits filed as inhibitors | hit rate 12% among 420,000; note: potency is the fitted concentration of half-maximal effect; % is set by controls: 0 for no effect and ±100 for the full control effect; nearly all actives have a fitted effect of over 55% in size
#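 Cell growth measured by CellTiter-Glo luminescence after a minimum 48 h, 37 C compound exposure with 20 nM CPT in Tdp1-knockout DT40 cells stably expressing hTDP1, seeded 400/well; qHTS titration format.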
# D3 ag: qHTS of D3 Dopamine Receptor Agonist: qHTS. D(3) dopamine receptor (Homo sapiens), P35462. D3R DiscoveRx beta-arrestin cells, luminescence, 90 min. max activation, %. hit rate 0.58% among 410,000. AID 652048, 2013; in the data active = max activation above about 30%; note: 0% is about no effect
# Target sequence (P35462 whole entry, looked up): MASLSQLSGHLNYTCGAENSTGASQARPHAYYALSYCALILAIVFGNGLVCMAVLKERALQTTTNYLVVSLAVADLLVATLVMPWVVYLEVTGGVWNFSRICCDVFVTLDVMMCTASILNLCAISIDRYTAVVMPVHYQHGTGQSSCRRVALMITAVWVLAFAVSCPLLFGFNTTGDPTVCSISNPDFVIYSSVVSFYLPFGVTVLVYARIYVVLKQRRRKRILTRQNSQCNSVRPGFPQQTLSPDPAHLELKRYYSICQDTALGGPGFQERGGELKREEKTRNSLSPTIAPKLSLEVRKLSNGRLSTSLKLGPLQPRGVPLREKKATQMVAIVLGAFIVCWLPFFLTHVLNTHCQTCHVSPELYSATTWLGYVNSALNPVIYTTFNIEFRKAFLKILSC
#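 Agonist-mode cell screen: cells plated at 1500/well and incubated overnight at 37 °C, then exposed to library compounds for 90 min at 37 °C. Detection reagent was added for 30–60 min at room temperature, and luminescence was read.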
# ClpP mod: qHTS Assay for Activators of ClpP | Potency, µM (titrated, usually from 57.5 µM), for the others: top-dose activity change, negative = active | ATP-dependent Clp protease proteolytic subunit (Bacillus subtilis (strain 168)), P80244 | purified B. subtilis ClpP, FRET peptide cleavage, 20 min | AID 651965, 2013 | hit rate 1.9% among 340,000; active = well fitted falling curve with a large enough effect; inconclusive = small, poorly fitted or top-dose-only effect; inactive = no such curve, though single readings can be large or run the other way; note: potency is the fitted concentration of half-maximal effect; the source files actives as falling curves though it sought activators and does not explain the sign; nearly all actives have a fitted effect of over 65% in size
# Target sequence (P80244 whole entry, looked up): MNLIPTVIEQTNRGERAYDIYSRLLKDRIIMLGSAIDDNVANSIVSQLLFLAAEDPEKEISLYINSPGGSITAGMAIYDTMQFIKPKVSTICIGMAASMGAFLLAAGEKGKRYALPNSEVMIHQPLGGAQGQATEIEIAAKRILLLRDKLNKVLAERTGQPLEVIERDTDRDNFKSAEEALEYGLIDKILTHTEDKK
#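 Buffer: 100 mM Tris/HCl pH8, 100 mM KCl, 0.05% low protease BSA, 2.5% glycerol, 0.01% Tween-20. ClpP 10 microg/mL final; 20 min RT; delta FRET normalized to ADEP and DMSO controls.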
# DT40 TDP1 no CPT: qHTS for Inhibitors of human tyrosyl-DNA phosphodiesterase 1 (TDP1): qHTS in cells in absence of CPT | AID 686978, 2013 | Potency, µM (doses to about 46.2 µM), without a hit: at the highest dose activity change, negative = growth inhibition, most hits filed as inhibitors | DT40 Tdp1-/- hTDP1 cells, no CPT, ATP luminescence, 48 h | hit rate 15% among 420,000; note: potency is the fitted concentration of half-maximal effect; % is set by controls: 0 for no effect and ±100 for the full control effect; nearly all actives have a fitted effect of over 55% in size
#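 Readout: luminescence from CellTiter-Glo after 30 min in the dark at RT. Cells: DT40 Tdp1-/- with stable hTDP1, 400/well. Exposure: compounds alone, ≥48 hr, 37 °C.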
# DRD3 antagonist: qHTS of D3 Dopamine Receptor Antagonist: qHTS; AID 652054, 2013; D3R cells, DiscoveRx beta-arrestin luminescence, antagonist mode; hits give low values; D(3) dopamine receptor (Homo sapiens), P35462; hit rate 2.5% among 360,000; max response, negative = inhibition, %; in the data active = max response below about -50%; inconclusive = no clear call, values can overlap the other calls; note: % is set by controls: 0 for no effect and ±100 for the full control effect
#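 Cells expressing the human receptor were seeded at 1500 cells/well, incubated overnight at 37 degrees C in 5% CO2, then exposed to library compounds with dopamine controls for 90 minutes at 37 degrees C before luminescent detection.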
# IL-1B inflam inh: qHTS for Inhibitors of Inflammasome Signaling: IL-1-beta AlphaLISA Primary Screen | THP-1 LPS/ATP IL-1B secretion, AlphaLISA, 16 h; hits give low values | activity change, % at 57.5 µM | hit rate 4.7% among 360,000 | AID 743279, 2014; in the data active = activity change below about -50%; inconclusive = mostly about -30% to -49%; note: % is set by controls: 0 for no effect and ±100 for the full control effect
#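 Secreted IL-1B measured by AlphaLISA bead assay after 16 h compound exposure of THP-1 cells; compounds (final up to 57.5 uM) added 1 h before LPS (250 ng/mL) and ATP (1.25 mM) stimulation; lower signal means less secretion.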
# An asterisk follows results filed as active; u = inconclusive; x = no result given. Unless noted, calls come from the whole dose curve; as a rule, active = well fitted inhibition curve with a large enough effect; inconclusive = small, poorly fitted or top-dose-only effect; inactive = flat fitted curve, though single readings scatter.
SMILES,DT40 TDP1 CPT,D3 ag,ClpP mod,DT40 TDP1 no CPT,DRD3 antagonist,IL-1B inflam inh
O=C(Nc1ccc2nccnc2c1)Nc1ccccc1Cl,18µM*,-1,x,15µM*,-3,u
Cn1c(CC(=O)Nc2ccc(Cl)cc2)nnc1SCC(=O)N1CCOCC1,15%,18,-1%,-18%,10,4
Cc1ccc(NCc2cc3cc4c(cc3n(CC(=O)Nc3ccc(F)cc3F)c2=O)OCCO4)cc1,x,-4,0%,x,x,x
OC(COc1ccccc1F)CN1CCC(Cc2ccccc2)CC1 (centres undefined),u,-25,-1%,u,-81*,-26
O=C(CCS(=O)(=O)c1ccccc1)Nc1ncc([N+](=O)[O-])s1,8.2µM*,-5,x,10µM*,-23,-76*
COc1ccc(NC(=O)N2CC[C@@]3(CCCN(C(=O)c4c(C)noc4C)C3)C2)cc1,-9%,x,x,-12%,x,x
COc1cccc2c1Oc1ncccc1N(C(=O)Nc1cccc(Cl)c1)C2,u,-5,-11%,u,x,x
COC(=O)c1c(C)oc2c1cc(NS(=O)(=O)c1c(C)cc(C)cc1C)c1ccccc12,12µM*,-13,-8%,21µM*,x,x
Cc1ccc2nc(SCc3nc(-c4ccccc4C)no3)[nH]c2c1,18µM*,1,-5%,13µM*,x,x
O=C(Nc1cccc(F)c1)N1CCC2(CC1)CCN(C(=O)c1cccc(F)c1)CC2,-6%,x,x,21µM*,x,x
CCn1c(C)c(C(C)=O)c(N2CCCC2)nc1=S,0%,1,-2%,-1%,-2,-11
COc1ccc(CCNc2ccc(S(=O)(=O)N3CCCC3)cc2[N+](=O)[O-])cc1,15µM*,7,-2%,u,-23,-22
O=C(CNc1ccccc1Cl)c1ccc(Br)cc1,u,-2,0%,u,8,-77*
COc1ccc(C(=O)N/C(=C\c2cn(C)c3ccccc23)C(=O)N2CCN(C)CC2)cc1OC,u,-8,-4%,u,-10,0
Cc1ccc(-c2cn3nc(N4CCCC(C(=O)Nc5ccc(F)cc5)C4)sc3n2)cc1 (centres undefined),16µM*,-1,-2%,18µM*,x,x
CC1CCC(NC(=O)C2(C)Cc3ccccc3C(=O)N2Cc2ccccc2Cl)CC1 (centres undefined),u,1,u,23µM*,x,x
Cc1ccc(NC2CCCN(C(=O)CN3C(=O)CSC3=O)C2)cc1C (centres undefined),9%,4,2%,-2%,12,-5
CCc1cccc(C)c1NC(=O)CN1CCCN(Cc2ccccc2Cl)S1(=O)=O,u,-8,-1%,23µM*,x,x
O=C(C1CCN(S(=O)(=O)c2cccs2)CC1)N(c1ccccn1)C1CCCCC1,u,-3,x,u,-1,31
Cc1cc(N/N=C\c2ccccc2)nc(-c2ccccc2O)n1,u,18,-2%,u,9,u
O=C(NCCn1cc(SCC(=O)N2CCOCC2)c2ccccc21)c1c(F)cccc1F,u,1,0%,u,17,0
O=C1c2ccccc2NC(c2ccc(Cl)cc2Cl)N1Cc1ccccc1 (centres undefined),23µM*,3,32µM*,u,-53*,4
COc1ccc(N2CCN(C(=O)c3nc(SC)ncc3Cl)CC2)cc1,-24%,-3,-1%,u,x,x
CCCOc1ccc(C2=CC(=O)C[C@H](c3ccc(OC)cc3)C2)cc1,u,36*,-2%,u,51,-10
COc1ccc(NC(=O)c2c(NC(=O)c3ccc(Br)cc3)sc3c2CCCC3)cc1,u,-19,0%,21µM*,x,x
SMILES,DT40 TDP1 CPT,D3 ag,ClpP mod,DT40 TDP1 no CPT,DRD3 antagonist,IL-1B inflam inh
Cc1ccc(NC(=O)CCC(=O)NNC(=O)c2ccccc2)c(C)c1,-2%,3,x,3%,-12,-11
CN1CCN(c2nc(N3CCN(c4ccccc4)CC3)ncc2F)CC1,u,-27,-13%,u,-25,-71*
Cn1c(SCC(=O)N2CCOCC2)nc2sc3c(c2c1=O)CCCC3,9.2µM*,3,0%,23µM*,33,-4
O=C(CSc1ccccc1)N1CCc2c([nH]c3ccccc23)C1c1ccc(Cl)cc1 (centres undefined),u,-8,-2%,u,x,x
CCOc1ccc(CC(=O)NCCc2csc(-c3ccc(Cl)cc3)n2)cc1,u,9,-19%,16µM*,x,x
Cc1cccn2c(=O)c3cc(C#N)c(=NC(=O)c4ccncc4)n(CCCOC(C)C)c3nc12,18µM*,1,7%,16µM*,u,-19
CC(C)(C)OC(=O)N1CCCN(C(c2cc3ccccc3o2)c2nnnn2C(C)(C)C)CC1 (centres undefined),u,6,1%,u,2,-5
COc1ccc(C(=O)C=Cc2ccc3c(c2)OCO3)cc1OC,-21%,9,-2%,u,30,-23
Clc1ccc(NCc2nnc3n2CCCCC3)cc1,5%,8,-1%,9%,0,-2
C[N+]1(Cc2ccccc2)CCC(C(=O)OCC2CCCC2)CC1 (centres undefined),u,x,x,21µM*,x,x
Cc1cn(CC(=O)NCc2ccccc2)c(=O)[nH]c1=O,4%,3,0%,-4%,-2,21
COc1ccc(Nc2cc(C(=O)NCCc3ccc(C)cc3)c3ccccc3n2)c(OC)c1,u,4,2%,u,x,x
Cc1ccc(C(=O)c2sc3c(c2N)c(=O)[nH]c(=O)n3CCc2ccccc2)cc1,16µM*,6,-6%,16µM*,11,27
CCC(C)c1ccc(N(CC(=O)NC(C)(C)C)C(=O)CNC(=O)c2cccs2)cc1 (centres undefined),u,-19,-6%,18µM*,-18,-5
COc1ccc2[nH]cc(C(=O)CNc3nc(C)cs3)c2c1,u,-3,-22%,u,u,-12
COc1cc(/C=C/c2nc3cc(Cl)ccc3c(=O)n2-c2ccc(C)cc2C)cc(OC)c1OC,16µM*,0,0%,u,x,x
Cc1ccccc1CN1CCN(C(=O)c2ccco2)CC1,-1%,3,-2%,u,8,24
COc1ccc(C(=O)NC(c2ccccc2Cl)c2cc(Cl)c3cccnc3c2O)cc1 (centres undefined),8.2µM*,23,2%,13µM*,x,x
Cc1ccc(-c2nc(CCNC(=O)C(=O)Nc3ccc(C)c(C)c3)cs2)cc1,-9%,10,-1%,1%,x,x
CN(C)c1nc(N)nc(CSc2nc3cc(Cl)ccc3o2)n1,-19%,3,-1%,2%,-16,50
Cc1cnc(C=NNC(N)=S)c2cccc(N)c12,3.3µM*,7,1%,3.7µM*,16,62
